# Source: PubChem (National Center for Advancing Translational Sciences (NCATS))
# Many of the other results were omitted from the sample, so hits are more common in it than they were.
# KDM5B inhibitor – Primary screen for KDM5B Histone Demethylases FDH-coupled qHTS; Potency, µM (highest dose often 57.7 µM), most hits filed as inhibitors; Lysine-specific demethylase 5B (Homo sapiens), Q9UGL1; KDM5B demethylase, FDH-coupled NADH fluorescence (FDH is formaldehyde dehydrogenase); hit rate 2.6% among 220,000; active = well fitted inhibition curve with a large enough effect; also: 0% is about no effect; nearly all actives have a fitted effect of over 70% in size
#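 Compound dilutions met 200 nM (final) KDM5BΔAP for 10 min at room temperature before substrate addition. The substrate mix held 12.5 µM H3K4me3 with cofactors 25 µM α-ketoglutarate and 50 µM Fe²⁺. NADH signal gain over 30 min defined activity.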
# * = called active by the depositor; i = inactive. Potency is read from the fitted curve at half-maximal effect.
SMILES,KDM5B inhibitor
CCOCCn1cnc(-c2ccccc2)c1-c1cccc(C#N)c1,i
CCCNC(=O)c1ccccc1OCc1ccc(Cl)cc1,i
COc1ccc(-c2nc(C3CC3)nc3c2CCN(Cc2cccn2C)CC3)cc1,50µM*
CC1CCCC(c2ccc(O)cc2)(c2ccc(O)cc2)C1 (centres undefined),i
O=C(Nc1ccc(F)cc1Cl)c1nc2ccccc2nc1N1CCCC1,i
COc1ccc(Cl)cc1NC(=O)Cn1c(N2CCC(C)CC2)nc(C)cc1=O,28µM*
Cn1c(=O)ccn(CC(=O)Nc2nccs2)c1=O,i
COCCOc1ccc(C(=O)N[C@@H]2CN(C(=O)Nc3ccc(F)cc3)CCC[C@H]2O)cc1,i
CC(C)(CC(=O)O)CC(=O)N1CCN2C(=O)c3cc(-c4ccccc4F)ccc3NC(=O)[C@@H]2C1,i
COCCCNc1ncnc2onc(-c3ccc(F)cc3)c12,i
Cc1cccc(-c2cc(C(=O)NC3CCCC3)c3ccccc3n2)c1,i
CCn1cnnc1-c1cccc(NS(=O)(=O)c2cccc(F)c2)c1,i
CCOc1ccccc1NC(=O)N1CCCCCCNC(=O)[C@@H]2CCCC[C@@H]21,i
CCOCCCNC(=O)c1cc(C2CC2)nc2ccccc12,i
Cc1cccc(CC(=O)N[C@@H]2CN(c3ccncn3)C[C@H]2CO)c1,i
CC(C)OC(=O)COc1ccc2c(-c3cc4ccccc4oc3=O)cc(=O)oc2c1,i
CNC(=O)[C@@H]1CN(C(=O)c2ocnc2C)C[C@H]1COC,i
C(=C\c1ccccc1)/CNCC1CCNCC1,i
CCc1ccc2c(CN(C)CCOc3cccc(C)c3)cc(=O)oc2c1,i
COCCN1CCN(C[C@@H]2C=C(C)[C@H](Cc3nnc(-c4cccnc4)o3)C[C@H]2C(C)C)CC1,i
O=C(CCC1CCCN(S(=O)(=O)c2ccccc2F)C1)NCc1cccs1 (centres undefined),i
O=C(Cc1cccs1)NCc1nnc2ccc(-c3ccccc3)nn12,i
COc1ccc(-c2nn(-c3ccccc3C)c(OC(C)=O)c2-c2ccc(NC(C)=O)cc2)cc1OC,28µM*
N#Cc1cccc(NC(=O)CCC(=O)c2ccc3c(c2)OCCCO3)c1,i
CCn1c(CNC(=O)c2ccc3c(c2)OCO3)nnc1SCC(=O)c1ccc(OC)cc1,i
SMILES,KDM5B inhibitor
COc1ccc(-c2c(C)oc3cc(OCC(=O)c4ccccc4)ccc3c2=O)cc1,i
O=C(CN1CCN(c2ccccn2)CC1)Nc1cc(F)ccc1F,i
Cc1ccc(NC(=O)C(=O)NCCN2CCN(S(=O)(=O)c3ccc(F)cc3)CC2)cc1C,i
Cc1ccc2oc(=O)n(CCNC(=O)Nc3ccc(F)cc3)c2c1,i
COc1ccccc1CN(C)CC(=O)N(C)c1c(N)n(Cc2ccccc2)c(=O)[nH]c1=O,i
COc1ccc(-c2noc(C(=O)NC3CC3)c2[C@H](C)O)cc1,i
O=C(NCC(F)(F)F)c1cccnc1Nc1cccc(C(F)(F)F)c1,i
Cc1cccc(COc2ccccc2C(=O)O)c1,i
COc1ccc(NC(=O)c2ncoc2-c2ccc(OC)c(OC)c2)c(OC)c1,i
COC(=O)N1CCCN(c2nc3ncccc3o2)CC1,25µM*
N#C/C(=C/c1ccco1)C(=O)NC1CC1,i
CC(C)c1ccc(CC(=O)N2CCCc3ncc(C(=O)NCCOc4ccccc4)cc32)cc1,i
O=C(C1CCOCC1)N1CCC(Oc2cnc3c(ccn3-c3cncnc3)c2)CC1,i
Cc1ccc(C)c(NC(=O)Cn2nc(C)c3ccccc32)c1,i
c1ccc(-c2ccccc2Nc2cnc3ccc(N4CCOCC4)nn23)cc1,i
O=C(c1ccccc1)N1CCC2(Cc3ccccc3NC2=O)C1 (centres undefined),i
CCc1cccc2c(C(=O)CSc3nc4ccccc4o3)c[nH]c12,i
CN1C[C@H](C(=O)NCc2ccncc2)C[C@H]1c1cccc(C(F)(F)F)c1,i
CN(Cc1nccs1)c1ccc(-c2nc(-c3ccccc3F)no2)cn1,22µM*
Cc1ccc(C)c(-n2nc(-c3c(C)nc4scc(CC(=O)N5CCOCC5)n4c3=O)cc2C)c1,28µM*
OCC1CN(c2ccncn2)CC12CCN(Cc1cccc(F)c1F)CC2 (centres undefined),i
CN1CCCC1CCNc1nccc(-c2cnn(-c3ccccc3F)c2)n1 (centres undefined),28µM*
O=C1C=C(c2ccccc2)CC(c2ccc(Br)cc2)C1 (centres undefined),i
N#Cc1cccc(-c2cn3c(n2)N(C(=O)C2CCC2)CCC3)c1,22µM*
COc1ccccc1OCC(=O)Nc1cc(-c2ccc(F)c(F)c2)no1,i
SMILES,KDM5B inhibitor
O=C(O)c1ccc2c(c1)n(Cc1ccccc1)c(=O)c1ccnn12,28µM*
CC1=C(C(=O)Nc2cc(C)on2)C(c2c(Cl)cccc2Cl)NC(=O)N1C (centres undefined),i
CCOc1ccccc1C(=O)N[C@@H]1CN(Cc2cccnc2)C[C@H]1CN(C)C,i
CC(C)c1nc2nccc(-c3ccsc3)n2n1,25µM*
CC(C)(C)c1cc(SCCC#N)cc(C(C)(C)C)c1O,i
Cc1ccc(-c2cnc(CCC(=O)Nc3ccc(F)cc3)o2)cc1C,i
Cc1nc2ccccc2c(Cl)c1C/C=C/Cl,i
CC1(C(=O)Nc2ccc(F)cc2)CN(Cc2ccccc2)Cc2ccc(N3CCOCC3)nc21 (centres undefined),32µM*
NC(=O)CNC(=O)c1cc2n(n1)CC(c1ccc(Br)cc1)OC2 (centres undefined),i
Fc1ccc(C2=Nc3ccc(Cl)cc3NC(c3cccs3)=N2)cc1,i
CS(=O)(=O)Nc1cc(NC(=O)c2cc(-c3ccco3)on2)ccc1F,i
O=C(NCc1nnc2c(-c3nc(C4CC4)no3)cccn12)c1ccc(F)c(Cl)c1,28µM*
CCc1ccc(-c2nc(C3CC(=O)N(c4ccc(OC)cc4)C3)no2)cc1 (centres undefined),i
CC(Sc1nc(C(F)(F)F)nc2ccccc12)C(=O)NCC1CCCCC1 (centres undefined),i
COc1ccccc1N1CCN([C@@H]2[C@H](O)[C@H](CO)O[C@@H]2CNS(=O)(=O)c2ccc(Cl)cc2)CC1,i
O=C(C1Cn2cccc2C(=O)N1Cc1ccccc1)N1CCN(c2ncccn2)CC1 (centres undefined),18µM*
COc1cc(F)ccc1NS(=O)(=O)c1cc(C(=O)O)ccc1OC,i
Cc1ccc2oc(-c3ccc(Cl)c(NC(=O)c4ccc([N+](=O)[O-])o4)c3)nc2c1,i
Cc1noc(C)c1CN(C)Cc1ccc2c(c1)OCO2,i
CCN(Cc1cccs1)C(=O)c1cccs1,i
Cc1noc([C@@H](C)NC(=O)Nc2ccc(Cl)cc2)c1C(=O)O,40µM*
O=C1CC2(CCN(C(=O)c3ccc4c(c3)OCO4)CC2)Oc2cc(Cl)ccc21,i
CCN(CC)C(=O)CN1CCCN(C(=O)c2cc3ccccc3n2C)CC1,i
COC(=O)c1cc(OC(=O)c2cccc3ccccc23)cc(C(=O)OC)c1,i
